Experimental data published in the supplement of paper PMC12024424.
Structures can show the parent of a compound that is named as a salt.

Legend:
[1] = system: Staphylococcus aureus Sa2 (MRSA, cystic fibrosis isolate); assay: growth reduction vs untreated control (OD550); higher = stronger antibacterial activity; conditions: 0.1 mM; 24 h
Experimental: (§1)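 Single-dose screen of the MedChem Express Drug Repurposing Library (0.1 mM, 1% DMSO) against planktonic MRSA S. aureus Sa2 (CF isolate) in TSB in 96-well plates, 37 °C aerobic, 24 h. Assays were run in triplicate and repeated twice.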

[2] = system: Staphylococcus aureus Sa2 (MRSA, cystic fibrosis isolate); assay: growth reduction vs untreated control (viable cell count); higher = stronger antibacterial activity; extreme values may be limits of the assay; conditions: 0.1 mM; 24 h
Experimental: as §1

SMILES: Cc1cccc(Nc2ccccc2C(=O)O)c1C [Mefenamic acid]
- growth reduction [1]: 97.3%
- growth reduction [2]: 100%

SMILES: Cc1ccc(C(=O)N(CCCN)[C@@H](c2nc3cc(Cl)ccc3c(=O)n2Cc2ccccc2)C(C)C)cc1 [Ispinesib]
- growth reduction [1]: 100%
- growth reduction [2]: 100%

SMILES: CC1(C)CC=C(c2nc(C3CC(C)(C)OC(C)(C)C3)ccc2NC(=O)c2nc(C#N)c[nH]2)CC1 [Edicotinib]
- growth reduction [1]: 99.3%
- growth reduction [2]: 100%

SMILES: C=C[C@@H]1C[C@]1(NC(=O)[C@@H]1C[C@@H]2CN1C(=O)[C@H](C(C)(C)C)NC(=O)O[C@@H]1C[C@H]1CCCCCc1nc3ccc(OC)cc3nc1O2)C(=O)NS(=O)(=O)C1CC1 [Grazoprevir hydrate]
- growth reduction [1]: 100%
- growth reduction [2]: 100%

SMILES: O=C(O)c1cc(-c2ccc(F)cc2F)ccc1O [Diflunisal]
- growth reduction [1]: 93.6%
- growth reduction [2]: 98%

SMILES: CCOc1cc(CC(=O)N[C@@H](CC(C)C)c2ccccc2N2CCCCC2)ccc1C(=O)O [Repaglinide]
- growth reduction [1]: 96.9%
- growth reduction [2]: 100%

SMILES: Cn1c(O)c(C2=c3ccccc3=NC2=O)c2ccccc21 [Meisoindigo]
- growth reduction [1]: 100%
- growth reduction [2]: 100%

SMILES: O=c1[nH]c(=O)n([C@H]2C[C@H](O)[C@@H](CO)O2)cc1F [Floxuridine]
- growth reduction [1]: 100%
- growth reduction [2]: 100%

SMILES: CCN(C/C=C\c1ccc(C2CCCCC2)c(Cl)c1)C1CCCCC1
- growth reduction [1]: 100%
- growth reduction [2]: 99%

SMILES: Cc1cc(SCc2sc(-c3ccc(C(F)(F)F)cc3)nc2C)ccc1OCC(=O)O
- growth reduction [1]: 100%
- growth reduction [2]: 100%

SMILES: O=C(Nc1ccc([N+](=O)[O-])cc1Cl)c1cc(Cl)ccc1O [Niclosamide]
- growth reduction [1]: 99.8%
- growth reduction [2]: 100%

SMILES: O=c1nc(OC[C@@H]2COCCO2)cc2n1CCc1cc(C#CC3CC3)ccc1-2
- growth reduction [1]: 96.2%
- growth reduction [2]: 93%

SMILES: CC(C)(C)[C@@H]1NC(=O)O[C@@H]2CCC[C@H]2OC/C=C/C(F)(F)c2nc3ccccc3nc2O[C@@H]2C[C@@H](C(=O)N[C@]3(C(=O)NS(=O)(=O)C4(C)CC4)C[C@H]3C(F)F)N(C2)C1=O [Glecaprevir]
- growth reduction [1]: 100%
- growth reduction [2]: 100%

SMILES: CC(C)(C)OC(=O)N[C@H]1CCCCC/C=C\[C@@H]2C[C@@]2(C(=O)NS(=O)(=O)C2CC2)NC(=O)[C@@H]2C[C@@H](OC(=O)N3Cc4cccc(F)c4C3)CN2C1=O [Danoprevir]
- growth reduction [1]: 99.9%
- growth reduction [2]: 100%

SMILES: CC(C)(C)NCC(O)COc1ccccc1C1CCCC1 (single isomer, unassigned; (+)) [(+)-Penbutolol]
- growth reduction [1]: 91%
- growth reduction [2]: 94%

SMILES: CN1CCN(c2ccc(C(=O)Nc3n[nH]c4ccc(Cc5cc(F)cc(F)c5)cc34)c(NC3CCOCC3)c2)CC1 [Entrectinib]
- growth reduction [1]: 100%
- growth reduction [2]: 96%

SMILES: Clc1ccccc1C(c1ccccc1)(c1ccccc1)n1ccnc1 [Clotrimazole]
- growth reduction [1]: 100%
- growth reduction [2]: 100%

SMILES: C=CC(=O)N1CC[C@@H](Oc2nc(Nc3ccc(N4CCC(N5CCN(C)CC5)CC4)cc3)c(C(N)=O)nc2CC)C1 [Naquotinib (mesylate)]
- growth reduction [1]: 99.6%
- growth reduction [2]: 100%

SMILES: Cc1cc(Nc2ncnc3ccc(NC4=NC(C)(C)CO4)cc23)ccc1Oc1ccn2ncnc2c1 [Tucatinib]
- growth reduction [1]: 91.9%
- growth reduction [2]: 92%

SMILES: NC(=O)N1c2ccccc2C[C@H](O)c2ccccc21 [Eslicarbazepine]
- growth reduction [1]: 92.7%
- growth reduction [2]: 94%

SMILES: C=C[C@@H]1C[C@]1(NC(=O)[C@@H]1C[C@@H]2CN1C(=O)[C@H](C(C)(C)C)NC(=O)O[C@@H]1C[C@H]1CCCCCc1nc3ccc(OC)cc3nc1O2)C(=O)NS(=O)(=O)C1CC1 [Grazoprevir potassium salt]
- growth reduction [1]: 97.2%
- growth reduction [2]: 100%

SMILES: CCN1CCN(c2ccc(Nc3cc(N(C)C(=O)Nc4c(Cl)c(OC)cc(OC)c4Cl)ncn3)cc2)CC1 [Infigratinib]
- growth reduction [1]: 100%
- growth reduction [2]: 100%

SMILES: COCC[n+]1c2c(n(Cc3cnccn3)c1C)C(=O)c1ccccc1C2=O [Sepantronium (bromide)]
- growth reduction [1]: 100%
- growth reduction [2]: 100%

SMILES: CC(C)C[C@@H](C(=O)N[C@H](C(=O)OC1CCCC1)c1ccccc1)[C@H](O)C(=O)NO [Tosedostat]
- growth reduction [1]: 100%
- growth reduction [2]: 100%

SMILES: CC(=C(CCOC(=O)C(C)C)SSC(CCOC(=O)C(C)C)=C(C)N(C=O)Cc1cnc(C)nc1N)N(C=O)Cc1cnc(C)nc1N (stereo in doubt) [Sulbutiamine]
- growth reduction [1]: 97%
- growth reduction [2]: 97%

SMILES: Cc1ccc([C@@H]2O[C@H](CO)[C@@H](O)[C@H](O)[C@H]2O)cc1Cc1ccc(-c2ccc(F)cc2)s1 [Canagliflozin]
- growth reduction [2]: 100%

SMILES: C=C[C@@H]1C[C@]1(NC(=O)[C@@H]1C[C@@H]2CN1C(=O)[C@H](C(C)(C)C)NC(=O)O[C@@H]1C[C@H]1CCCCCc1nc3ccc(OC)cc3nc1O2)C(=O)NS(=O)(=O)C1CC1 [Grazoprevir]
- growth reduction [1]: 100%
- growth reduction [2]: 100%

SMILES: CC(OC(=O)c1ccc(Cc2c(O)c3ccccc3oc2=O)cc1)(C(F)(F)F)C(F)(F)F [Tecarfarin]
- growth reduction [1]: 100%
- growth reduction [2]: 100%

SMILES: CCCCCCCCCCCCCCCC[N+](C)(C)CCN(Cc1ccc(OC)cc1)c1ncccn1 [Thonzonium (bromide)]
- growth reduction [1]: 100%
- growth reduction [2]: 100%
